This test deals with Torsin-1A (Homo sapiens) (UniProt O14656). The experiment in a line: torsin A mutant lysate binding on microarrays – cell lysate, small-molecule microarray, COS7 lysate, 635/667 nm fluorescence, primary screen (AID 1150).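 Also: score pools 667 nm emission and signal to noise measuring lysate protein binding.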 The note with it: COS7 hTOR1A mutant lysate, 635 nm fluorescence, higher = more signal.
Chain of Torsin-1A (Homo sapiens) (O14656 whole entry, looked up): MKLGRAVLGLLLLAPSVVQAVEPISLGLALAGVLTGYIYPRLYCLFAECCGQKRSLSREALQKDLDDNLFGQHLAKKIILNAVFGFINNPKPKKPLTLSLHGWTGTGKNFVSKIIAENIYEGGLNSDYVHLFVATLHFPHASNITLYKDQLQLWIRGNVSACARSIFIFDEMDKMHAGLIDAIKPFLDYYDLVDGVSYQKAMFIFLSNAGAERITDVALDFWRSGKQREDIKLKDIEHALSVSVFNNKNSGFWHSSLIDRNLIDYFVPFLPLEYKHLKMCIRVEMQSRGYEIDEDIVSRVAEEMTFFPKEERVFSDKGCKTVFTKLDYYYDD
`CC(=O)OC[C@H]1O[C@@H](ON=C[C@@H](C)[C@H](OCc2ccccc2)C(C)C)[C@H](OC(C)=O)[C@@H](OC(C)=O)[C@@H]1OC(C)=O` displayed a composite z-score of 0.958.
Next, `CN1C(=O)C2C=CC(C(O)C(c3ccccc3)c3ccccc3)N(NC(=O)OC(C)(C)C)C2C1=O` (centres undefined): 0.848.
The value for `COC(=O)C1=C(C)N(Cc2ccccc2)[C@]23O[C@](C(=O)OC)(C(=O)N2[C@@H]1c1ccccc1)[C@H]1CCOC(=O)[C@H]13` was 0.22; that for `C=C(CCCC)C(=O)CC[C@@H](OC(C)=O)c1cccc(OCCO)c1` was 0.594; that for `CO[C@@H]1COC(=O)CC=C[C@@H](C)[C@@H]2C=C[C@@H](O)[C@@H](COC(=O)CC=C[C@H]1C)O2` was 0.244.
Next, `COC(=O)[C@@]1(Cc2ccccc2)[C@H]2c3cc(C(=O)N4CCCC4)n(Cc4ccccn4)c3C[C@H]2CN1C(=O)c1ccccc1`: 1.91; `CCOC(=O)NN=C1C[C@@H](O)[C@@H](O)[C@@H]2[C@@H]3C(=O)N(C(C)(C)C)C(=O)[C@@H]3CC[C@@H]12`: 0.541.
`C=CCN1C(=O)[C@]2(O[C@H](CCn3cc(CCO)nn3)[C@@H]([Si](C)(C)c3ccc(OC)cc3)[C@@H]2C)c2cc(N3CCOC3=O)ccc21` returned a composite z-score of 0.855.
With `CCOc1ccc(N2C(=O)/C(=C/C=C/c3ccccc3OC)S(=O)(=O)C2c2cccc([N+](=O)[O-])c2)cc1` (centres undefined), the composite z-score came to 0.184.
The value for `O[C@@H](Cc1ccccc1)[C@H]1C2C=CCCC(c3ccccc3)=C2CN1Cc1cccc(Cl)c1` (some centres undefined) was 0.144.
`CO[C@H]1O[C@H](CO)[C@@H](OC(=O)Nc2ccc(C#N)cc2)[C@H](OC(=O)c2cc3ccccc3[nH]2)[C@H]1OC(=O)c1cc2ccccc2[nH]1` had a composite z-score of 1.36.
Next, `Cc1ccc(S(=O)(=O)N[C@@H]2COC(=O)[C@H](C)COC(=O)CC=C[C@H]2C)cc1`: 0.615; `C=CC[C@@H]1C=C[C@H](ON=C2c3cc(OC)ccc3O[C@H](c3cccc(OC)c3)[C@H]2O)[C@@H](CO)O1`: -0.129; `C=CCC(OC(C)=O)[C@@H]1[C@@H](N(Cc2cc3ccccc3o2)C(=O)Cc2ccc(F)cc2)c2cc(OCCCO)ccc2N1C(=O)Cc1ccc(OC)cc1` (some centres undefined): -0.522.
The value for `CCOC(=O)[C@H](CC(C)C)NC(=O)CCC1CC(OC(=O)NCCc2ccc(F)cc2)CC2(CCCC(COC(=O)NCc3ccccc3)O2)O1` (some centres undefined) was 0.154; that for `O=C1[C@H]2[C@H]3[C@H](O)[C@H](O)CC(=NOC[C@@H](O)COCc4ccco4)[C@H]3CC[C@H]2C(=O)N1Cc1ccc2c(c1)OCO2` was 3.17.
Next, `CC(CCC(=O)OC[C@H]1O[C@H](C#Cc2ccccc2)C=C[C@@H]1Oc1ccc(C)cc1)=NOC[C@@H](O)[C@H]1O[C@@H]2OC(C)(C)O[C@@H]2[C@H]1O`: -0.617.
`CC(C)(C)N1CC=CC23O[C@@H]4C=CCCOC(=O)C4[C@H]2C(=O)N(CCCCCO)[C@@H]3C1=O` (some centres undefined) had a composite z-score of 0.879.
On to `CCc1cc2c(nc1CC)CCN(CCC(C)=NO[C@@H](C)c1cc(-c3c(C)cc(C)cc3C)no1)C2`, for which the composite z-score worked out at 0.0048.
Next, `CC(C)CON=C1C[C@@H](O)[C@@H](O)[C@@H]2[C@@H]3C(=O)N(Cc4ccccc4)C(=O)[C@@H]3CC[C@@H]12`: 0.16.
Next, `COCCCNC(=O)[C@@]1(C)c2ccccc2C(=O)N(Cc2ccc(OC(F)(F)F)cc2)[C@H]1c1ccc(CO)cc1`: -0.17; `O=C1C2=CC[C@H]3C(=O)N(Cc4ccc5c(c4)OCO5)C(=O)[C@H]3[C@H]2[C@H](O)[C@@H]2O[C@H]12`: 0.677; `COc1ccc(O[C@H]2C=C[C@@H](c3ccccc3)O[C@@H]2COC(=O)CCC(C)=NOC(C)CN2CCCCc3nc(C)c(C)cc32)cc1` (some centres undefined): -0.489.
Next, `CC(CCN1CCCCc2nc(C)c(C)cc21)=NOC(C)CN1CCCCc2nc(C)c(C)cc21` (centres undefined): 2.32.
`O=C1[C@H]2[C@H]3[C@H](O)[C@H](O)CC(=NOCc4ccccc4)[C@@H]3CC[C@H]2C(=O)N1C1CCCCC1` showed a composite z-score of -0.47.
With `COc1ccc([Si](C)(C)[C@@H]2[C@@H](CCO)O[C@]3(C(=O)N(Cc4ccc(NC(C)=O)cc4)c4ccccc43)[C@H]2C)cc1`, the composite z-score was found to be 1.21.
The value for `Cc1cc2c(c(=O)o1)[C@H](O)[C@H]1O[C@H]1C2=O` was 0.46.
Next, `O=C1[C@H]2[C@H]3[C@H](O)[C@H](O)CC(=NOC[C@@H](O)COCc4ccco4)[C@H]3CC[C@H]2C(=O)N1C1CCCCC1`: 1.64.
As for `[N-]=[N+]=Nc1ccccc1C[C@@]1(C(N)=O)N=C(c2ccc(OCCCO)cc2)O[C@@H]1c1ccccc1`, the composite z-score is 0.355.

Values taken from PubChem BioAssay.
